In all, about 390,000 compounds went through this assay and about 55 (0.01%) were called active. Calls come from the whole dose curve; as a rule, active = well fitted inhibition curve with a large enough effect; inconclusive = small, poorly fitted or top-dose-only effect; inactive = no such curve, though single readings can be large or run the other way. The list is a sample of the results.
molecular target: Thioredoxin reductase 1, cytoplasmic (Rattus norvegicus) (UniProt O89049); assay: qHTS Assay for Substrates of Mammalian Selenoprotein Thioredoxin Reductase 1 (TrxR1): qHTS; settings: purified TrxR1 substrate turnover, NADPH consumption readout; series mostly up to 114 µM; note: nearly all actives have a fitted effect of over 50% in size
Source text: The selenoprotein thioredoxin reductase (TrxR; EC 1.8.1.9) is a FAD containing homodimeric pyridine nucleotide-disulfide oxidoreductase with many cellular roles. Together with NADPH and its prime substrate thioredoxin (Trx), the enzyme forms the core of the Trx system. The mammalian Trx system exerts a wide spectrum of functions including redox regulation, antioxidant defense, regulation of transcription factors as well as support of cell growth and replication. Many of these functions involve the reduction of Trx, which may subsequently reduce a number of different substrates including ribonucleotide reductase, peroxiredoxins or NFkB. Mammalian TrxR itself also has a broad substrate specificity, reducing both protein and non-protein substrates, including low molecular weight compounds such as dehydroascorbate, lipoic acid, ubiquinone, and juglone. In addition, several drugs in clinical use for anticancer treatment are indeed known to target TrxR1.
This BioAssay is a validation of an NADPH fluorescence-based, dual-purpose qHTS rTrxR1 assay designed to find potential inhibitors and substrates of rTrxR1. For this particular BioAssay, actives are potential substrate. See related BioAssay for inhibition data deposition.
NIH Molecular Libraries Probe Production Network [MLPCN]
NIH Chemical Genomics Center [NCGC]
Assay Provider: Elias Arner, Karolinska Institute
Assay protocol: 2 uL of reagents (buffer in column 4 as negative control and 90 nM rTrxR1 in columns 1-3 and 5-48) were dispensed into Greiner black solid-bottom 1,536-well assay plates, followed by 1 uL of NADPH (400 uM final concentration) to each well. The plates were centrifuged at 1000 rpm for 15 seconds and subsequently incubated for 5 min at room temperature (~22 deg C) to allow for rTrxR1 reduction. Compounds (23 nL) were then transferred via Kalypsys pin tool equipped with 1536-pin array (10 nL slotted pins, V&P Scientific, San Diego, CA). In addition, a duplicate 2-fold serial dilution of the control compounds auranofin, a known gold-based TrxR1 inhibitor, and juglone (5-hydroxy-1,4-naphthoquinone), a natural TrxR1 substrate, were pin-transferred to columns 2 and 3, respectively. After incubation for 15 min at room temperature (~22 deg C), 1 uL of selenite (400 uM final concentration) were dispensed to each well. The plate was immediately transferred to a ViewLux high-throughput CCD imager (PerkinElmer), wherein kinetic measurements of NADPH fluorescence (Ex 340 nm, Em 450 nm) were acquired (8 minute kinetic read, see Table 1). Read 1 was utilized to assess the capacity of a compound to serve as an rTrxR1 substrate, i.e. a decrease in NADPH fluorescence compared to the no-compound background is an indication of a substrate behavior for that particular compound. For inhibitory activity of a compound, delta values, computed as the difference in fluorescence intensity between the first and last reads of an 8-minute time kinetic window, were used. All reagents were diluted in an assay buffer consisting of 50 mM Tris-HCl, pH 7.5, 2 mM EDTA, and 0.01% Tween-20.
Throughout the screen, reagent bottle and all liquid lines were made light-tight to minimize reagent degradation. All screening operations were performed on a fully integrated robotic system (Kalypsys, San Diego, CA) containing one RX-130 and two RX-90 anthropomorphic robotic arms (Staubli, Duncan, SC). Library plates were screened starting from the lowest and proceeding to the highest concentration, and a 'double-pinning' step of the highest concentration was required to access higher concentrations of compounds. Vehicle-only plates, with DMSO being pin-transferred to the columns 5-48, were inserted uniformly at the beginning and the end of each library in order to monitor and record any shifts in the background, which can be affected by reagent dispensers or loss in enzyme activity over time. […]
% is set by controls: 0 for no effect and ±100 for the full control effect.

Thioredoxin reductase 1, cytoplasmic (Rattus norvegicus), sequence (O89049 whole entry, looked up): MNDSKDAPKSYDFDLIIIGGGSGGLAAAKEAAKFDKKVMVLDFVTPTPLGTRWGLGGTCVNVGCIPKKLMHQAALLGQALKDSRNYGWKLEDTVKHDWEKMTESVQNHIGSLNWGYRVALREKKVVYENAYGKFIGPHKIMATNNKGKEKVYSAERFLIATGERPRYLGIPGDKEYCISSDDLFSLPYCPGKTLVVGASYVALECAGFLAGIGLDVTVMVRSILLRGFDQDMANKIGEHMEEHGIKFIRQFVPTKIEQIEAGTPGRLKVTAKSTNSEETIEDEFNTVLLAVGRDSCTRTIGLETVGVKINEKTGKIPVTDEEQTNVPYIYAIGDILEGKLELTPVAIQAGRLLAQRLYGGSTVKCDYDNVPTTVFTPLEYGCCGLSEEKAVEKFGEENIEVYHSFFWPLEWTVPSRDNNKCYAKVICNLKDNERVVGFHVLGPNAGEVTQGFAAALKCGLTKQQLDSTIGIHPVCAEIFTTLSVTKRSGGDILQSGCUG

Activity change, negative = substrate turnover, inactive:
Cc1ccc(-c2nc(=N)sn2Cc2ccccc2)cc1
C[N+]1(CC(=O)c2cccs2)CCOCC1
COc1ccccc1OCCNCC(O)COc1cccc2[nH]c3ccccc3c12 (stereo not given)
CN(C)c1ccc(/C=c2\[nH]c(=O)/c(=C/c3ccc(N(C)C)cc3)[nH]c2=O)cc1
Cc1ccc(-n2nc(C)c(C(=O)O)c2-n2cccc2)cc1
OC(CBr)CN1CCCCC1 (stereo not given)
O=C(O)/C(=C/c1c(C(=O)O)[nH]c2cc(Cl)cc(Cl)c12)c1ccccc1
Cc1ccc(-c2nnc(Nc3ccc(OCC(N)=O)cc3)c3ccccc23)cc1S(=O)(=O)NCC1CCCO1 (stereo not given)
CCc1cccc(NC(=O)c2cnc(N3CCOCC3)c3ccccc23)c1
CCC(=O)N1CCc2cc(Br)cc(S(=O)(=O)NCc3ccc(Cl)cc3)c21
Cc1cc2oc(C(=O)N(Cc3ccc(Cl)cc3)Cc3ccco3)c(C)c2cc1Cl
O=C(C[n+]1ccncc1)c1ccc2c(c1)CCCC2
CNCCCOc1cc2nc(N3CCCN(C)CC3)nc(NC3CCN(C)CC3)c2cc1OC
C=CCNC(=O)c1ccc2nc(-c3ccco3)c(-c3ccco3)nc2c1
Clc1cccc[n+]1CCCC[n+]1ccccc1Cl
Cc1ccc(NC(=O)c2ccc3[nH]c(C)cc(=O)c3c2)c(C)c1
O=C(COC(=O)c1ccccc1OCCOc1ccccc1)Nc1cccc(Br)c1
O=C1CC(c2ccc(F)cc2F)c2cc3c(cc2N1)OCO3 (stereo not given)
NS(=O)(=O)c1ccc(NC(=O)CSc2nnc3c(n2)[nH]c2ccccc23)cc1
COc1cc2[nH]c(C)c(CCN3CCN(c4ccccc4)CC3)c2cc1OC
COc1ccc(CCNC(=O)CCCn2c(=O)c3ccccc3n(Cc3ccc(C)cc3)c2=O)cc1OC
Cc1ccc(-c2cc(N)n(Cc3cccc(Cl)c3)n2)cc1
Oc1ccc(Cn2cc[nH]c2=S)cc1
OCC(O)C(O)C(O)C(O)C=Nc1ccc(/C=C/c2ccnc3ccccc23)cc1 (stereo not given) 5.9% [at 0.0914 µM]
CC(C)CNc1ncnc2c1nnn2C
CCN1CCN(c2ccc(/C=C/c3ccnc4ccccc34)cc2)CC1
CCC(C(=O)Nc1cccc(-c2nc3cccnc3s2)c1C)c1ccccc1 (stereo not given)
COC(=O)c1scc(-c2ccccc2)c1S(=O)(=O)Nc1ccccc1
C(=Nc1ccc(/C=C/c2ccnc3ccccc23)cc1)Nc1ccc(/C=C/c2ccnc3ccccc23)cc1
COc1cc2nc(N3CCCN(C)CC3)nc(NC3CC3)c2cc1OC
